Results published in PubChem BioAssay AID493201 (National Center for Advancing Translational Sciences (NCATS), 2011).
Records with an inconclusive call do not appear. A number with no mark means an inactive call. Activity calls are given as the source filed them. The call rests on the fitted dose curve; in most records, active means well fitted activation curve with a large enough effect; inconclusive means small, poorly fitted or top-dose-only effect; inactive means no such curve, though single readings can be large or run the other way.

Experiment: qHTS Assay for Identifying a Potential Treatment of Ataxia-Telangiectasia: Secondary assay (no NCS) hit validation;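 further: phosphorylated KAP1 signal as a proxy for ATM-like kinase activity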; on activation: 0% is about no effect
Settings: A-T patient fibroblasts, AlphaLISA, no DNA damage added, 90 min; series mostly up to 76.9 µM; activation: at the top concentration
Description: NIH Chemical Genomics Center [NCGC]
NIH Molecular Libraries Probe Centers Network [MLPCN]
Assay Submitter (PI): Wei Zheng and Yosef Shiloh
Ataxia-telangiectasia (A-T) is a devastating and progressive disease for which, there is no cure. Although A-T is a multisystem disease, it is stereotyped characterized by its neurological symptoms such as truncal ataxia, due to cerebellar cortical degeneration of the Purkinje and granule cells. Other symptoms of A-T are telangiectasias (dilated blood vessels), primary immunodeficiency, marked sensitivity to ionizing radiation (IR), chromosomal instability and predisposition to cancer.
The underlying genetic cause of A-T is null mutations in the ATM (A-T mutated) gene. ATM is a nuclear serine/threonine kinase that functions as a master regulator of the cellular responses to double strand breaks (DSBs) in the DNA. Upon activation by DSBs, ATM phosphorylates a plethora of downstream targets, including KAP-1 on […]. KAP-1 phosphorylation occurs shortly in response to DSBs and mediates global chromatin relaxation, which facilitates DSB repair. To screen for small molecules that will compensate for the loss of ATM in cells derived from A-T patients, we monitored KAP-1 phosphorylation as a readout for ATM-like activity using an AlphaLISA assay. This secondary assay omits NCS, which creates double-stranded DNA breaks.
Step,Parameter,Value,Description
1. Cell Plating, 3 ul, 500 cells/well in OPTI-MEM, 1% FBS, 1% Pen/Strep
3. Library compounds, 23 nl, 76.7 - 0.61uM dilution series final concentration
4. Incubation, 60 min, 37C, 5% CO2, 95% humidity
6. Incubation, 30 min, 37C, 5% CO2, 95% humidity
7. Reagent, 1 ul, Premixed detection reagents and lysis buffer
8. Reagent, 1 ul, 0.6% Antifoam A
9. Incubation, 6 hr, 25C, 95% humidity
10. Readout, EnVision, EnVision plate reader. AlphaScreen 1536-well protocol
Cells were plated using medium-binding white solid-bottom tissue culture treated Kalypsys plates. Multidrop dispense of 3 uL of F2112 (hTERT immortalized A-T patient fibroblast cells). Detection reagent and lysis buffer was 3.75nM Rab-a-pKAP1 antibody bound to 75 ng/ul AlphaScreen SA donor bead, 3.75 nM Biot-M-a-KAP1 antibody bound to AlphaLISA protein A acceptor bead, 0.5x protease inhibitor cocktail and 0.25x PerkinElmer lysis buffer. EnVision protocol for 1536-well AlphaScreen read (30ms excitation, 100ms read), about 10 min/plate.
Potency means the concentration at half of the fitted maximal effect.

Row | SMILES | activation | Potency
1 | CCn1c(SCc2cccc(F)c2)nnc1-c1ccncc1 | 11.8% | 
2 | CCOC(=O)N1CCC(NC(=O)C2CCN(S(=O)(=O)c3cccc4cccnc34)CC2)CC1 | 12.9% | 
3 | COc1cccc(C2C(C(N)=O)=C(C)Nc3nc(CCCO)nn32)c1 (stereo not given) | -0.87% | 
4 | CC1=NOC2(C1)N(C)c1ccccc1C2(C)C (stereo not given) | 3.23% | 
5 | Cc1ccc(NC(=O)CSc2nnc([C@H](C)NC(=O)OC(C)(C)C)o2)c(C)c1 | 28.8% | 
6 | O=C(O)CCCC(=O)N1N=C(c2ccccc2)CC1c1cccs1 (stereo not given) | 0% | 
7 | CCC(=O)Nc1ccc(S(=O)(=O)c2ccc(NC(=O)CC)cc2)cc1 | 15.3% | 
8 | O=C(CSc1ccccn1)N/N=C/C=C/c1ccccc1 | -21.7% | 
9 | CN(C)S(=O)(=O)c1cccc(C(=O)N=C2N=C3C=CC(Cl)=CN3Cc3ccccc32)c1 | -3.39% | 
10 | O=C(CCCn1nnnc1CN1CCOCC1)N1CCC(c2ccc(F)cc2)C1 (stereo not given) | -5.38% | 
11 | N#Cc1c2c(c(-n3cnc4ccccc43)n3c1nc1ccccc13)CCC2 | 5.38% | 
12 | N#Cc1c(-c2ccccc2)cc(-c2ccccc2)[nH]c1=O | -3.48% | 
13 | CC(C)c1ccc(-c2cc(C(=O)N3CCOCC3)c3cc(Br)ccc3n2)cc1 | -6.09% | 
14 | CC(=O)c1ccc([N+](=O)[O-])c(CS(=O)(=O)c2ccc(Cl)cc2)c1 | 0% | 
15 | Cc1oc2c(c(C)cc3oc(=O)c(CC(=O)NCC(=O)NCC(=O)O)c(C)c32)c1C |  | 3.28 µM (active)
16 | CCC[C@H]1CCCC/C=C\CCCC(=O)OCCN1C(=O)OC(C)(C)C | 0% | 
17 | COc1ccc(/C=N/Nc2nc(=O)[nH]nc2C)cc1OC | -2.15% | 
18 | CC(C)Nc1nc(Oc2ccc(=O)n(-c3ccccc3)n2)nc(N(C)C)n1 | 16.5% | 
19 | CC(=O)Nc1ccc(S(=O)(=O)NCC2(N3CCOCC3)CCCCC2)cc1 | 29.7% | 
20 | C=CCOC(=O)C1=C[C@H](c2coc3ccccc3c2=O)C[C@H](OCc2ccc(CO)cc2)O1 | 15.3% | 

Row | SMILES | activation | Potency
21 | O=C(c1ccc(F)cc1)c1ccc(N2CCCCC2)cc1 | -6.96% | 
22 | O=C1C(Cl)=C(Nc2ccc3cn[nH]c3c2)C(=O)c2ccccc21 |  | 1.3 µM (active)
23 | COc1ccc(C(CNC(=O)C(Cc2ccccc2)NC(N)=O)N(C)C)cc1 (stereo not given) | -3.48% | 
24 | CCN1CCN(CC(=O)Nc2ccc(C(C)=O)cc2)CC1 |  | 26 µM (active)
25 | Cc1ccc(C(=O)c2c(C)oc3c2C(=O)C(=O)c2ccccc2-3)cc1 | 25.2% | 
26 | CNC(=O)/C=C/c1cc(C(=O)c2ccc(Cl)cc2Cl)cn1C | 4.3% | 
27 | C=CS(=O)(=O)c1sc(Cl)c(N2CCOCC2)c1[N+](=O)[O-] | 7.53% | 
28 | COc1ccc(C(=O)CSc2nc3ncccc3[nH]2)cc1OC | -4.24% | 
29 | COc1ccc(CCNC2=NCCS2)cc1OC | 0% | 
30 | COc1ccc(NS(=O)(=O)c2ccc(N3CC(O)=C(c4ccccc4)C3=N)cc2)cc1 | -5.38% | 
31 | O=C(O)CCCN1C(=O)/C(=C/C=C/c2ccco2)SC1=S | 3.23% | 
32 | CCn1nc(C)c(/C=N/NC(=O)Cn2cncn2)c1C | 4.3% | 
33 | Cc1cccc(C)c1NC(=O)COC(=O)c1cc(=O)c2ccccc2o1 | 26.3% | 
34 | COc1ccccc1OC(=O)Nc1ccc(Cl)cc1 |  | 3.28 µM (active)
35 | CCCc1ccc(S(=O)(=O)Nc2ccc(C)c(NS(C)(=O)=O)c2)cc1 | -7.83% | 
36 | COC(=O)CCc1c(C)c(C(=O)c2cc(OC)c(OC)c(OC)c2)c2ccccn12 | 9.68% | 
37 | COc1ccc(-n2c(C)cc(=O)[nH]c2=O)cc1 | 1.08% | 
38 | CCOC(=O)C1=C(C)N(c2ccc(OC)cc2)C(=O)/C1=C\c1ccc(O)c(OCC)c1 | -4.3% | 
39 | COc1ccc(C(=O)/C=C/C(=O)N(CC(=O)NC2CCCCC2)Cc2ccccc2)c(O)c1 | -0.87% | 
40 | CNC(=S)N(CCO)Cc1cc2cc3c(cc2[nH]c1=O)OCCO3 | -8.47% | 
